# Measured values published in ChEMBL document CHEMBL4513216, “Probing the Open Global Health Chemical Diversity Library for Multistage-Active Starting Points for Next-Generation Antimalarials” (ACS Infect Dis, 2020).
# Among all 68,000 compounds or so, about 2,700 (4%) showed an effect of 50% or more. Only a selection was taken, and strong results are over-represented in it overall.
# System: Plasmodium berghei
# Assay: Screen against P. berghei liver stage (PbLuc), transformed with Luciferase, at 2uM
# Format: functional, HepG2
# Settings: tested at 2 uM
row,Compound,INHIBITION [%]
1,COCC(=O)N1CCC(c2ccc(OC)cc2)C1 (centres undefined),56.21
2,CCCc1noc(C2CCN(C(=O)C3CCCO3)CC2)n1 (centres undefined),15.58
3,CCCNC(=O)CNc1cc(C#N)ccc1OCC,-19.76
4,CCCS(=O)(=O)N1CCN(c2ccnc(N3CCCCC3)n2)CC1,5.38
5,O=C(CSc1ccc2c(c1)OCCO2)NS(=O)(=O)c1cccnc1,16.95
6,COCCN(Cc1ccncc1)C(=O)C1COc2c(cccc2OC)C1 (centres undefined),45.82
7,COc1ccc(CN2C[C@@H]3OCCN(CCN4CCCC4)[C@@H]3C2)cc1,28.85
8,O=c1[nH]c2cn(-c3ccc(F)cc3)c(=O)n2n1Cc1cccc(Cl)c1,58
9,CCC(C)(CC(=O)OC)NC(=O)c1ccc(C(C)=O)cc1 (centres undefined),27.85
10,COc1ncccc1NC(=O)N(Cc1ccc(C)o1)C1CC1,51.21
11,CCOCCN1CCCC1CS(N)(=O)=O (centres undefined),-7.76
12,Cc1noc(CCCNS(=O)(=O)N2CCCC2c2ccco2)n1 (centres undefined),41.52
13,CC(C)c1cc(C(=O)N2CCC3(CCc4ccccc4C(=O)N3)C2)on1 (centres undefined),9.9
14,CC[C@@H](Cn1ncc2ccccc2c1=O)NC(=O)c1cnccn1,-10.89
15,CC(=O)N1CCC2(CC1)CN(C(=O)c1ccc3c(c1)OCCO3)C2,41.38
16,CCCc1n[nH]c(C2CN(C(=O)c3ccc[nH]3)CCO2)n1 (centres undefined),-70.51
17,COc1ccc(C[C@H]2CN(C3CCOCC3)CC[C@H]2OCC2CC2)cc1,68.29
18,Cc1cc(S(=O)(=O)Nc2onc(C)c2C)sc1C,36.28
19,CSc1ccsc1C(=O)NC(C)c1ccc2c(c1)CCC(=O)N2 (centres undefined),0.48
20,Cc1ccc(CN2CC[C@H]3O[C@@H](C(=O)N4CCCO4)CC[C@H]32)s1,-25.79
21,O=C(c1ccc2c(c1)[nH]c(=O)n2C1CCC(O)CC1)N1CCOCC1 (centres undefined),42.8
22,O=C(NCC(=O)N1CCCCC1)c1sccc1C1CC1,54.62

row,Compound,INHIBITION [%]
1,Cc1ccc(CN(C)C(=O)CN2CCCC(Cn3cncn3)C2)cc1 (centres undefined),10.4
2,CCN(CC)S(=O)(=O)c1csc(C(=O)N2CCC(C(N)=O)CC2)c1,14.27
3,CN(CCNC(=O)c1cnc(-c2ccccc2)nc1)S(C)(=O)=O,-50.8
4,Cc1nc(N2CCCC2)nc2c1CCN(Cc1nccn1C)CC2,9.98
5,CCCc1nc(CN2CCN(C(C)c3nc(C4CC4)no3)CC2)no1 (centres undefined),50.18
6,CN(C)C(=O)N1CCC(C(=O)N2CCOC(CC3CCCCC3)C2)CC1 (centres undefined),54.77
7,COc1ccccc1C(CNC(=O)NCc1cc[nH]n1)N1CCCC1 (centres undefined),-10.44
8,O=C1CCC2(CCC(NC3CCOC3)CC2)N1Cc1ccncc1 (centres undefined),56.76
9,COCCCN1C(=O)CC[C@H]2CN(Cc3ncc[nH]3)CC[C@H]21,50.59
10,CCN(CC)C(=O)N1CCN(Cc2cnc(C)nc2)[C@H]2CS(=O)(=O)C[C@H]21,29.51
11,CCOC[C@@H]1CC[C@H]2[C@H](CCN2C(=O)c2ccncc2F)O1,50.61
12,CC(C#N)CNS(=O)(=O)c1ccc(F)c(Br)c1 (centres undefined),-27.36
13,O=C1CC(c2ccc(O)cc2)c2sc(C(=O)O)c(-c3ccccc3)c2N1 (centres undefined),20.4
14,Cc1nc(C)n(C2CCCN(C(=O)c3csnn3)C2)n1 (centres undefined),53.45
15,CN(C)C(=O)c1cn[nH]c1C1(C)CCN(c2ncccn2)CC1,-16.2
16,COCCOC1CCN(C(=O)NCc2coc3ccccc23)CC1,40.88
17,Cn1cccc1CN1CCC2(CC1)CN(c1ncccn1)CCO2,-8.63
18,Cc1cc(NC(=O)C(C)N2CCN(c3nc(C)ns3)CC2)on1 (centres undefined),22.29
19,Cc1cnc(NC2CCc3c(ccc(=O)n3C)C2)nc1 (centres undefined),58.93
20,COc1ccccc1C1CNCCN1C(=O)c1ccc(F)cc1 (centres undefined),-20.28
21,CN(C)c1ncncc1NC(=O)Cc1c[nH]c2ccc(F)cc12,10.04
22,CC(=O)N1CCc2ccc(NC(=O)c3cn(C)nn3)cc2C1,29.65

row,Compound,INHIBITION [%]
1,CCOC(=O)C1(Cc2ccccc2-c2ccccc2OC)CCNCC1,29.68
2,Cc1ccc(F)c(C(=O)N2C[C@@H](C(=O)O)[C@H](c3ccccc3)C2)c1Cl,16.49
3,Cc1nn(C)c(C)c1C1CCCN1CC(=O)NCc1ccccn1 (centres undefined),-29.54
4,COC(=O)CCC(=O)NC(C)Cc1ccccc1Br (centres undefined),2.7
5,COc1ccc(Br)cc1Cn1nc(C(N)=O)ccc1=O,-21.09
6,Cc1noc(C)c1CN1CC[C@H]2OCC[C@@H](C(=O)N3CCCO3)[C@@H]2C1,-13.8
7,Cc1ccsc1CN(C)CCc1scnc1C,57.75
8,Cn1ccnc1CN(CCO)Cc1ccc(C(F)(F)F)cc1,9.42
9,N#Cc1cn(C2CC2)c(=O)n(CC(O)c2ccc(Cl)cc2)c1=O (centres undefined),28.33
10,Cn1cc(C(=O)N2CC[C@@H]3[C@@H]2CCN3Cc2cccnc2)cn1,-31.39
11,O=C(NCc1ccccc1)N1CCC2(CC(=O)N(c3ccsc3)C2)C1 (centres undefined),18.86
12,CC(NC(=O)CSCC(N)=O)c1ccccc1Oc1ccccc1 (centres undefined),51.7
13,CC(Sc1nnc(C2CC2)n1CC(N)=O)c1ccc(Cl)cc1 (centres undefined),-87.32
14,CNC(=O)C1(CCCc2cccnc2)CCCCN1 (centres undefined),32.95
15,O=C(CCSc1ccccc1F)NCc1cccnc1,-67.38
16,CC(=O)N1N=C(c2ccccc2)OC1C(=O)NCCc1ccc(O)cc1 (centres undefined),26.64
17,Cc1cccc(COC[C@@H]2CC[C@H]3[C@H](CCN3Cc3ccco3)O2)n1,2.39
18,CC(C)CN1CCc2[nH]cnc2C12CCN(C(=O)c1cnn(C)c1)CC2,51.14
19,CNc1cc(C2CN(Cc3scnc3C)CCO2)nc(C)n1 (centres undefined),-1.07
20,CCN(CC1CCCO1)C(=O)Nc1cc(C(N)=O)ccc1OC (centres undefined),84.53
21,O=C(CN1CCCC(c2noc(C3CC3)n2)C1)N1CCCC1 (centres undefined),19.45
22,CC(c1cccc(F)c1)N1CCN(Cc2nccn2C)CC1 (centres undefined),0.46

row,Compound,INHIBITION [%]
1,O=C(COc1coc(CN2CCCCC2)cc1=O)Nc1cccc(Cl)c1,-13.13
2,CC(C(=O)NC1CCN(C)CC1)n1nc(C(F)(F)F)c(Cl)c1C1CC1 (centres undefined),-4.77
3,O=C(NC1CC1)c1cnc(-c2noc3cc(N4CCCCC4)ccc23)s1,18.11
4,Cc1ccc(CN2CCC3(CC2)NC(=O)CC3c2ccccc2)s1 (centres undefined),57.85
5,COC[C@]1(O)CCN(Cc2ccc(N(C)C)nc2)CC1(C)C,32.21
6,COCC1CC2(CCN(C(=O)c3ccccc3C)CC2)CN1C(C)C (centres undefined),24.86
7,COCCN(C)Cc1cc(Cl)ccc1OCC(O)CN1CCCCCC1 (centres undefined),-55.56
8,Nc1nc(CCNc2ncnc3c2CCN(C(=O)C2CC2)C3)cs1,-26.81
9,CCOCCN1CCN(Cc2cccc(C(=O)N(C)C)c2)CC1C (centres undefined),30.29
10,CC(C)C1CN(C(=O)c2cc(F)cc3[nH]cnc23)CCS1 (centres undefined),11.24
11,CCC(C)c1noc(C2CCN(C(=O)c3cccnc3)CC2)n1 (centres undefined),-59.73
12,CN1CCN(CC2CC2)C(=O)c2cnc(N3CCC(CO)CC3)nc21,-13.87
13,COCCNC(=O)C(C)n1nc(-c2ccco2)cc(N)c1=O (centres undefined),54.2
14,Cc1cc(-n2nc(C3CC3)nc2-c2csnn2)ccn1,-77.53
15,CNC(=O)CN1CCOCC2(CCCN(Cc3ccc(F)cc3)C2)C1 (centres undefined),34.24
16,COc1cccc(CN2CCCC3(CCN(C(=O)N4CCCC4)C3)C2)c1 (centres undefined),50.17
17,Clc1ccccc1C1(c2ccnc(-c3ccncc3)n2)CCNCC1,-14.84
18,CCCC(=O)N1CCC(C(=O)NCCN2CCC(C)CC2)CC1,20.43
19,COc1c(C(=O)N2CCOC(c3cccs3)C2)c(C)nn1C (centres undefined),-11.34
20,COCCN(Cc1cccs1)C(=O)c1ccc(=O)n(C)c1,29.13
21,COCC1CN(C(=O)Cc2ccccn2)Cc2ncnn2C1 (centres undefined),-54.16
22,CCn1cc(NC(=O)C(C)n2ncc(Cl)c2C)c(C(=O)NC)n1 (centres undefined),-28.77

row,Compound,INHIBITION [%]
1,CC(C)c1csc(C2CCCN(C(=O)Cn3ccccc3=O)C2)n1 (centres undefined),54.92
2,c1cnc(N2CCC(C3CCN(CCCn4cccn4)C3)CC2)nc1 (centres undefined),19.04
3,c1cncc(O[C@H]2CC[C@H]3[C@H]2OCCN3C2CCCC2)c1,-74.01
4,Cc1ccccc1-c1noc(C2CC(C(C)C)=NO2)n1 (centres undefined),-10.37
5,CCC1=N[C@@]2(CC[C@@H]3CN(CC4CC4)C[C@@H]32)C(=O)N1,-26.61
6,O=C([C@H]1C[C@H]2OCC[C@H]2N(C(=O)c2cnccn2)C1)N1CCCCO1,-1.69
7,CC(C)CN1C(=O)CO[C@@H]2CN(C(=O)N(C)C)C[C@H]21,-20.67
8,COC(=O)[C@@H]1C[C@H](NC(=O)c2cc(=O)[nH]c3ccc(C)cc23)CN1C,76.07
9,NCCn1nc(C2CCN(Cc3ccccc3)C2)c2nccnc21 (centres undefined),8.26
10,CCS(=O)(=O)N1CCC2(CC1)CN(c1cncnc1)C(=O)CO2,-28.81
11,O=C(CCO)N[C@H]1CN(CC2CCC2)C[C@@H]1c1ccccc1,75.86
12,Cn1ccnc1CN1CC[C@H](O)[C@@H](n2ccc(=O)[nH]c2=O)CC1,31.14
13,CCNC(=O)C(C)NC(=O)Nc1ccccc1SC(F)(F)F (centres undefined),-16.18
14,CCOCC1CCN(C(=O)C(c2cccc(F)c2)N(C)C)CC1 (centres undefined),-15.23
15,Cc1nnsc1C(=O)NCc1cccnc1N(C)C,6.17
16,COc1ccc(C2CN(c3cc(C)ncn3)CCN2C(C)=O)cc1 (centres undefined),-28.43
17,Cc1cnc(CN(C)C2CCN(CC(=O)Nc3c(C)n[nH]c3C)C2)o1 (centres undefined),36.65
18,Cn1ccc(C(=O)NCc2ccc(N3CCCCC3)nc2)cc1=O,26.06
19,CC1(C)[C@@H]2CC=C(CN3CCCn4nc(C(=O)NCCO)cc4C3)[C@H]1C2,53.17
20,Cc1ccc(C)c(NC(=O)Cn2nc(C)c(C#N)c2N)c1,-15.17
21,OCC(CO)Nc1ccc2c(Cl)ccc(Cl)c2n1,34.55
